In test [1] the target is PGR (gene 5241) (UniProt P06401). Put plainly: TOX21_PR_BLA_Followup_Antagonist_ratio: Tox21 HEK293 Progesterone Receptor (PR) Antagonism Beta-lactamase Follow-Up Assay, Ratio (AID 2283934; active = hit-call score of the fitted dose curve at least 0.9, where 1 is the maximum). The method in brief: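 PR-UAS-bla HEK293T cells, 3,000/well in 2% charcoal-stripped FBS, given compound plus 1nM R5020 agonist for 16 hr at 37C. Beta-lactamase FRET substrate 2 hours, ratio cleaved/uncleaved fluorescence; viability by CellTiter-Glo in same wells.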

Test [2] is described as follows: TOX21_PR_BLA_Followup_Agonist_viability: Viability Assessment in the Tox21 HEK293 Progesterone Receptor (PR) Agonism Beta-lactamase Follow-Up Assay (AID 2283935; active = hit-call score of the fitted dose curve at least 0.9, where 1 is the maximum;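 note: signal loss means lower viability so actives are cytotoxic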). The method, boiled down: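 PR-UAS-bla HEK293T cells in 2% charcoal-stripped FBS medium, plated 6 hr before compound addition, exposed 16 hr at 37C. Viability read by CellTiter-Glo ATP luminescence after 30 min at room temperature, in the same wells as the beta-lactamase readout.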

Test [3] is described as follows: TOX21_PR_BLA_Followup_Antagonist_viability: Viability Assessment in the Tox21 HEK293 Progesterone Receptor (PR) Antagonism Beta-lactamase Follow-Up Assay (AID 2283936; active = hit-call score of the fitted dose curve at least 0.9, where 1 is the maximum;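 note: hits lower the luminescence signal meaning cytotoxicity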). The method, boiled down: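 PR-UAS-bla HEK293T cells (3,000/well, 2% charcoal-stripped FBS) given compound plus R5020 agonist, 16 h at 37C. CellTiter-Glo added after bla read, 30 min at room temperature; luminescence loss indicates cytotoxicity.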

A short description of test [4]: TOX21_PR_LUC_Followup_Antagonist_viability: Viability Assessment in the Tox21 HEK293 Progesterone Receptor (PR) Antagonism Luciferase Follow-Up Assay (AID 2283940; active = hit-call score of the fitted dose curve at least 0.9, where 1 is the maximum). The method, boiled down: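 HEK293-PR-A-luc cells kept in charcoal-stripped FBS medium were plated 5 h before compound addition, then exposed 16 h at 37C; viability read as cellular ATP by luciferase luminescence, loss of signal indicating cytotoxicity.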

Test [5] can be described thus: CEETOX_H295R_ESTRADIOL_noMTC: CeeTox H295R High-throughput Steroidogenesis Assay for Estradiol, maximum tolerated concentration (MTC) filtered results only (AID 2283919). The note with it: actives raise or lower the signal. The method in brief: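 H295R human adrenal cells pre-stimulated 48 h with 10 uM forskolin, then exposed 48 h to chemical (0.1% DMSO final). Estradiol in medium measured by HPLC-MS/MS after MTBE extraction and dansyl derivatization; bidirectional fit versus DMSO, concentrations not MTT-filtered.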

Test [6] can be described thus: CEETOX_H295R_PROG_noMTC: CeeTox H295R High-throughput Steroidogenesis Assay for Progesterone (PROG), maximum tolerated concentration (MTC) filtered results only (AID 2283920). The note with it: actives raise or lower the signal. As to the method:
CEETOX_H295R is a cell-based, multiplexed-readout assay that uses H295R, a human adrenal gland cell line, with measurements taken at 48 hours after chemical dosing in a 96-well plate.CEETOX_H295R_PROG_noMTC is one of 12 assay component(s) measured or calculated from the CEETOX_H295R assay (11 hormones and 1 viability assay). It is designed to make measurements of hormone induction, a form of inducible reporter, as detected with absorbance signals by HPLC-MS-MS technology. The concentrations for these components have not been pre-filtered for the maximum tolerated concentration (MTC) based on the MTT assay (_noMTC).Data from the assay component CEETOX_H295R_PROG_noMTC was analyzed into 1 assay endpoint. This assay endpoint, CEETOX_H295R_PROG_noMTC, was analyzed with bidirectional fitting relative to DMSO as the negative control and baseline of activity. Using a type of inducible reporter, gain or loss-of-signal activity using HPLC-MS-MS was used to understand synthesis of Progesterone in H295R cell line at 48hr of chemical exposure, without filtering concentrations for maximum tolerated concentration (MTC). To generalize the intended target to other relatable targets, this assay endpoint is annotated to the steroid hormone intended target family, where the subfamily is progestagens.
Cell culture and media preparation procedures were conducted in accordance with OECD Test No. 456 guidelines, with minor modifications. H295R cells (ATCC CRL-2128) were expanded for 5 passages and frozen in batches in liquid nitrogen. Prior to the steroidogenesis assay, H295R cells were thawed and passed at least 4 times. The maximum passage was 10. Cells were maintained in a 1:1 mixture of DMEM/F12 supplemented with 5ml/L ITS+ Premix (BD Bioscience) and 12.5 ml/L Nu-Serum (BD Bioscience). After seeding cells into 96-well plates at 50-60% confluency, cells were allowed to adhere overnight. Prior to chemical testing, culture medium was replaced with 175 uL medium containing 10 uM forskolin to stimulate steroidogenesis for 48 hours. Following prestimulation, forskolin medium was replaced with medium containing test chemical solubilized in DMSO (ensuring a final concentration of 0.1% DMSO). Test chemicals were incubated for 48 hours, then the medium was removed and split into 2 vials containing approximately 75uL each, and stored at -80 C prior to hormone analysis. For steroid quantification, media samples were shipped to OpAns, LLC (Durham, NC) on dry ice, and samples were thawed to room temperature prior to liquid-liquid extraction. Steroid hormones were extracted from media samples using methyl tertbutyl ether (MTBE). An extra derivatization with dansyl chloride was included for estrogen (estrone and estradiol) detection only. Steroid hormones were separated by HPLC, eluted using a reverse phase C18 gradient with electrospray positive ionization, followed by quantification by tandem mass spectrometry (MS/MS). Data were acquired on a MassHunter Workstation Acquisition version B03.01 (Agilent Technologies, Inc.) and processed using MassHunter Quantitative Analysis for QQQ. Accuracy was determined for each hormone analyte from 3 standards to determine upper and lower limits of quantification (ULOQ and LLOQ, respectively) using a 7-point standard curve. Precision and accuracy of the extraction and quantification methods were calculated as the percent relative standard deviation (%RSD) of the spiked standards and percent spiked standard recovered, respectively. The goal was to achieve 100% accuracy (i.e., recover all spiked-in standard at quantification with minimal loss during run time) and good precision (i.e., have %RSD <15% to ensure reproducibility). Test medium was removed following chemical exposure, and cell viability was evaluated in the same wells by MTT. MTT procedures were as follows: after removal of test medium, 500 uL of 0.5 mg/ml of 3-[4,5-dimethylthiazol-2-y]2,5-diphenyltetrazoliumbromide solution was added to the cells. […]

Test [7] is described as follows: CEETOX_H295R_ESTRONE_noMTC: CeeTox H295R High-throughput Steroidogenesis Assay for Estrone, maximum tolerated concentration (MTC) filtered results only (AID 2283921). As to conditions: actives raise or lower the signal. The method, boiled down: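 H295R cells prestimulated 48 h with 10 uM forskolin, then exposed 48 h to chemical in 0.1% DMSO; medium estrone measured by HPLC-MS/MS after MTBE extraction and dansyl derivatization, fitted bidirectionally versus DMSO without MTT-based MTC filtering.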

Test [8] deals with PGR (gene 5241) (UniProt P06401). In words: TOX21_PR_LUC_Followup_Antagonist: Tox21 HEK293 Progesterone Receptor (PR) Antagonism Luciferase Follow-Up Assay (AID 2283938; active = hit-call score of the fitted dose curve at least 0.9, where 1 is the maximum;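 note: curve fitted upward as signal gain over DMSO baseline despite antagonist label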). The method in brief: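 Cells are grown 5 days in charcoal-stripped-FBS assay medium, plated, left 5 h, then dosed with compound and incubated 16 h. ONE-Glo reagent is added and luminescence read after 30 min.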

Test [9] is described as follows: CEETOX_H295R_DOC_noMTC: CeeTox H295R High-throughput Steroidogenesis Assay for DOC, maximum tolerated concentration (MTC) filtered results only (AID 2283918). As to conditions: actives raise or lower the signal. The method, boiled down: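 H295R cells prestimulated 48 h with 10 uM forskolin, then exposed 48 h to chemical in 0.1% DMSO. 11-Deoxycorticosterone in medium measured by MTBE extraction and HPLC-MS/MS; bidirectional fit vs DMSO, no MTC filter.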

Test [10] can be described thus: CEETOX_H295R_TESTO_noMTC: CeeTox H295R High-throughput Steroidogenesis Assay for Testosterone (TESTO), maximum tolerated concentration (MTC) filtered results only (AID 2283924). The note with it: actives raise or lower the signal. The method in brief: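 H295R cells prestimulated 48 h with 10 uM forskolin, then exposed 48 h to chemicals in 0.1% DMSO final. Testosterone in medium quantified by MTBE extraction and HPLC-MS/MS; bidirectional fit versus DMSO, concentrations […] filtered by MTT-based maximum tolerated concentration.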

Results filed as inconclusive are left out. The source made the active and inactive calls. Rule for the calls, unless noted: active = hit-call score of the fitted dose curve at least 0.9, where 1 is the maximum; inactive = score below 0.9.

PGR (gene 5241), sequence (P06401 whole entry, looked up): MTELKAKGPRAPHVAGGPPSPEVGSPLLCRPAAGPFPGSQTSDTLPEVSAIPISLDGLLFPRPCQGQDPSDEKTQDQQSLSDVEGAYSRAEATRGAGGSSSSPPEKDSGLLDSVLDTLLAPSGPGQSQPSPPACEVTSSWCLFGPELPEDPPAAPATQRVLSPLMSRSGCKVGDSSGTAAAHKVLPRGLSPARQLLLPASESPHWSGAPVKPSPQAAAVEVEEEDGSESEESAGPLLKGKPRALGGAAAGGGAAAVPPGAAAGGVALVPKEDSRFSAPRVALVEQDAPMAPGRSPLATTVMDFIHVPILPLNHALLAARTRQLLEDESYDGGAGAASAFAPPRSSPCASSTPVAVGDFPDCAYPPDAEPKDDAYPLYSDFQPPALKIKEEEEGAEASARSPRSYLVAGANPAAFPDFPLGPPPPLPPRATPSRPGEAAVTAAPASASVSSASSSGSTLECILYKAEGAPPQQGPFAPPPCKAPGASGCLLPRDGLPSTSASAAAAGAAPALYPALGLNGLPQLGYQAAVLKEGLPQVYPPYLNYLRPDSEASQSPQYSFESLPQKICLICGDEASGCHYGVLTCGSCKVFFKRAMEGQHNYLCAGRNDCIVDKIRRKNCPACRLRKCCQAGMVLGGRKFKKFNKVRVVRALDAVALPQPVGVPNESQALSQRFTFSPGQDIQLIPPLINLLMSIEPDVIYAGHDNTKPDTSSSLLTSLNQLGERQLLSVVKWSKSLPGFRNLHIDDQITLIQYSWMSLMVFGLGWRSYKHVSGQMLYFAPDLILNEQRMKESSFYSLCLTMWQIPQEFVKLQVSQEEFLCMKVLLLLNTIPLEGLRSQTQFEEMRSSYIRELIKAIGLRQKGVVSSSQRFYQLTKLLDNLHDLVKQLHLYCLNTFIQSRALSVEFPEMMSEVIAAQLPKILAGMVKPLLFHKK

Usually AC50 stands for the concentration at which the activity in the assay is half-maximal. With `C[C@]12CC[C@@H]3c4ccc(O)cc4CC[C@H]3[C@@H]1CCC2=O`, the AC50 with PGR (gene 5241) [1] is 1420 nM (active). The molecule was classed as inactive in [2], in [3] and in test [4].
With `CCCCCc1ccc(N)cc1`, the call in test [5] and in [7] was inactive. Besides, the AC50 in test [6] was 13900 nM (active).
Regarding `Cc1ccc2oc(CN(Cc3ccccc3)C(=O)Nc3c(F)cc(F)cc3F)c(-c3ccc(Cl)cc3)c2c1`, the AC50 was 1950 nM (active) with PGR (gene 5241) [1] and 1090 nM (active) in the test with PGR (gene 5241) [8]. Moreover, the outcome in test [2] and in test [3] was inactive.
In the case of `CC(C)(O)c1ccc(CNC(=O)c2cccnc2Oc2ccc3nonc3c2)cc1`, the concentration at half-maximal activity (AC50) in test [9] is 93.4 nM (active); in test [5] it was 67.1 nM (active); in test [7], 40.7 nM (active). Further, in test [6], the call was inactive.
For the molecule `O=C(O)Cc1cc(I)c(Oc2ccc(O)c(I)c2)c(I)c1`, the AC50 in the test with PGR (gene 5241) [1] was 21500 nM (active). For the same molecule, the call in [2] and in test [4] was inactive.
For the molecule `CC/C(=C(/CC)c1ccc(O)cc1)c1ccc(O)cc1`, the AC50 in test [9] is 84600 nM (active). Moreover, the molecule was classed as inactive in test [6].
Take `c1ccc(C[n+]2cccc3ccccc32)cc1`: the call in test [9], in test [5], in test [6] and in test [7] was inactive.
As for `O=C(O)c1ccccc1C(=O)OCc1ccccc1`, the call in test [9], in [6] and in test [10] was inactive.
For the molecule `CCCCCCCCOc1ccc(C(=O)c2ccccc2)c(O)c1`, the AC50 in test [6] is 30100 nM (active).

The values are drawn from PubChem BioAssay (EPA / NIEHS).
